Sampled rows, rich in hits. Any-hit rate of the full collection: about 3.9%.
CCHF vOTU inh: CCHFV vOTU protease inhibition. 370,000 tested, 0.55% active. Pep-AMC fluorescence. inhibition, % at 11.5 µM; in the data active = inhibition above about 30%; also: 0% = vehicle wells with enzyme and 100% = no enzyme wells
Bead autofluor: flagged as autofluorescent in microsphere protease counterscreen. compound autofluorescence counterscreen, microsphere flow cytometry; hits give high values. fluorescence intensity (concentration not given with the values). 360,000 tested, 3.1% active. AID 624483; in the data active = fluorescence intensity above about 16000; inconclusive = no clear call, values can overlap the other calls
Anthrax LF prot: anthrax lethal factor protease inhibition. P15917. multiplex microsphere protease cleavage assay, LF. inhibition, % at 10 µM. 360,000 tested, 0.12% active. AID 588501; also: plate controls were buffer without enzyme for full effect and enzyme alone for no effect
BoNT A protease: blocks Botulinum neurotoxin A light chain protease; inhibition, % at 10 µM; AID 588499; multiplex microsphere protease substrate cleavage, flow cytometry; 360,000 tested, 0.17% active; also: plate controls were buffer without enzyme for full effect and enzyme alone for no effect
BoNT-F LC inh: blocks Botulinum neurotoxin F light chain protease. 360,000 tested, 0.22% active. Multiplex microsphere protease cleavage assay, flow cytometry. AID 588497. inhibition, % at 10 µM; in the data active = inhibition above about 35%, passing the limit was not always enough; inconclusive = no clear call, values can overlap the other calls; also: plate controls were buffer without enzyme for full effect and enzyme alone for no effect
SARS 3CLpro inh: SARS-CoV 3CLpro protease inhibition | 290,000 tested, 0.14% active | P0C6X7 | AID 1706 | inhibition, % at 6 µM | recombinant SARS-CoV 3CLpro, quenched FRET peptide cleavage; in the data active = inhibition above about 12%
Starred values were filed as active, the others as inactive; u = inconclusive; x = no result given. Rule as the data show it, unless noted: active = inhibition above about 30%; inconclusive = no clear call, values can overlap the other calls; inactive = below that.

SMILES	CCHF vOTU inh	Bead autofluor	Anthrax LF prot	BoNT A protease	BoNT-F LC inh	SARS 3CLpro inh
COC(=O)[C@]12C[C@H](CC(=O)NCCc3ccccc3OC)C(=O)N(Cc3ccco3)C1=C[C@H](C(C)(C)C)O[C@@H]2C	22.8	x	x	x	x	x
O=S1(=O)c2ccc(Br)cc2OC[C@@H](c2ccccc2)N1Cc1cn(Cc2ccccc2)nn1	-6.4	x	x	x	x	x
CC(C)CC(=O)CN1C(=O)C2(OCCO2)c2ccccc21	-1.7	23745*	1.6	-1.6	-0.9	-5.2
Cc1ccc(NC2=NC(c3ccccc3)n3c(nc(C)cc3=O)N2)c(C)c1 (centres undefined)	3.1	22223*	-2.4	0.3	-1.3	0.2
COCCC(=O)N1CCC(Oc2ccc(C(=O)N(C)C3CCCCC3)cc2)CC1	-17.0	x	x	x	x	3.3
CCn1c(SCC(=O)NC2CCCCC2)nnc1-c1cc2cccc(OC)c2o1	11.6	4559	-3.0	0.6	28.5	-2.5
Cc1ccc(SCC(=O)N2CCN(c3ccccn3)CC2)cc1	2.0	4255	-2.1	-0.5	6.3	2.2
CN(C)S(=O)(=O)N1CCN(c2cccc(Cl)c2)CC1	-10.2	21047*	-0.9	u	2.6	-1.8
O=C(CSc1cccc(C(F)(F)F)c1)NC(=O)c1ccccc1	12.0	1890	-0.3	0.2	-2.8	-0.7
O=C(Cc1cccs1)N1CCN(c2nc(-c3ccc(Cl)cc3)cs2)CC1	x	21233*	-3.5	u	-1.8	-5.2
O=C(CN1CCCc2ccccc21)NCc1ccccc1F	1.3	x	x	x	x	x
COc1ccc(CN(C)CC(=O)Nc2sc3c(c2C#N)CCC3)c(OC)c1	18.3	4460	-9.1	0.2	-4.0	1.7
CCOc1ccc(C(=O)Nc2nnc(C3=COCCO3)o2)cc1	12.9	6605	-3.8	-2.9	-8.4	-3.3
CC1Cc2ccccc2N1C(=O)CSc1nnc(-c2ccccc2)c(-c2ccccc2)n1 (centres undefined)	-13.8	16388*	u	u	u	-1.1
Cc1cc(C)c2c(=O)n(CC(=O)Nc3ccc(Cl)cc3)sc2n1	-7.0	3796	-6.9	47.9*	4.7	2.3
COc1ccc(OCCC(=O)OCC(=O)NC(=O)NC(C)C)cc1	13.2	x	x	x	x	7.8
Fc1ccccc1-c1n[nH]c(=S)n1N=Cc1ccc(OCc2ccccc2)cc1	13.9	x	x	x	x	x
CCN(CC)c1ccc(C=Nc2cc(C)cc(C)c2)c(O)c1	-0.2	3216	23.8	50.2*	13.2	7.8
COc1cnc(-c2ccccn2)nc1Oc1ccc(Cl)c2ccccc12	-0.3	17538*	-1.9	-3.9	-7.6	1.5
CC1=C(C(=O)N2CCCCCC2)CC(CC(=O)NCCN2CCOCC2)C(=O)N1Cc1ccc(F)cc1 (centres undefined)	-3.3	6338	1.0	0.0	4.3	x
N#CCCN(C(=O)COC(=O)CCC(=O)c1cccs1)c1ccccc1	-11.2	5601	0.2	-2.1	0.8	x
O=C(N/N=C/c1cccs1)C1CC(=O)N(c2ccccc2)C1 (centres undefined)	15.3	20162*	-2.2	1.2	3.0	2.8
O=C1N=C(N2CCOCC2)SC1=C1CCCCC1	-0.7	20921*	-1.4	1.3	4.1	2.1
Cc1cc(C(=O)NCCCOC(C)C)c2ccccc2n1	-16.8	22118*	0.6	0.4	1.8	-2.2
CCOC(=O)CSc1nnc2n1C(C)(C)Cc1ccccc1-2	1.6	16513*	-2.4	0.7	1.6	3.8
SMILES	CCHF vOTU inh	Bead autofluor	Anthrax LF prot	BoNT A protease	BoNT-F LC inh	SARS 3CLpro inh
CCc1cc(C(=O)N2CCCC(N3CCN(c4cccc(C(F)(F)F)c4)CC3)C2)n(C)n1 (centres undefined)	19.6	5904	0.4	-1.1	-0.1	-7.7
Cc1cc(Cl)cc(C)c1OCC(=O)N1CCN(c2ncccn2)CC1	10.9	8264	-4.5	-2.2	-4.0	x
c1ccc(COc2cccc(CN3CCN(c4ccccn4)CC3)c2)cc1	2.8	20483*	-2.5	0.3	-3.0	-5.7
Cc1ccc(C(=O)Nc2cnc3ccccn3c2=O)cc1	9.7	24404*	-1.0	-2.0	-5.5	0.0
c1ccc2c(-c3cc(NCc4ccncc4)n4nccc4n3)cccc2c1	-6.7	3135	0.9	0.1	-2.9	x
CC(=O)c1cccc(NC(=O)CSc2nnc(-c3ccc(S(=O)(=O)N4CCCC4)cc3)o2)c1	-1.7	21749*	0.9	1.1	3.8	2.6
COc1cccc(NC(=O)COC(=O)c2ccc(S(=O)(=O)NCc3ccco3)cc2)c1	-0.2	23475*	-1.3	-3.1	-8.7	4.8
Cc1cnc(C(=O)OCC(=O)c2c[nH]c3ccccc23)cn1	-3.8	9016	11.5	4.9	u	x
CC(C)(C)C(=O)Nc1cc(NC(=O)C(C)(C)C)cc(C(=O)Nc2c[nH]c(=O)[nH]c2=O)c1	-9.4	5586	-8.9	0.0	5.9	x
CC1(NC(=O)N2CCCCC2)CCS(=O)(=O)C1 (centres undefined)	-2.7	22585*	-1.1	2.5	3.2	-7.9
CC(C)N1C(=O)S/C(=C/c2ccc3c(c2)n(C)c(=O)n3C)C1=O	-3.4	6256	-2.0	-0.6	-7.8	-3.5
CCOC(=O)COc1c(Cl)cc(/C=C2\N=C(C)OC2=O)cc1OC	-0.7	x	x	x	x	x
C=CCc1cccc(CNc2c(C)cc(C)cc2C)c1O	-6.0	4368	-6.3	-0.9	-5.7	6.7
O=C(CCCc1ccccc1)Nc1ccc(Br)cc1F	x	3547	32.0*	-1.2	-25.9	-6.7
CCOC(=O)C1(CCCc2ccccc2)CCN(Cc2ccn[nH]2)CC1	8.2	2408	-0.1	0.2	-3.2	0.9
Cc1ccc(S(=O)(=O)N(C)c2ccc3c(c2)C(=O)c2ccccc2-3)cc1	-2.6	5828	-2.6	2.5	8.6	x
Cc1cccc(-c2nc(CS(=O)CC(=O)NC3CCCCC3)c(C)o2)c1 (centres undefined)	7.2	5183	1.0	0.2	-1.1	-1.3
CCOC(=O)CSC1=C(C#N)C(c2ccccc2Cl)C(C(=O)OC)C(=O)N1 (centres undefined)	14.8	20786*	2.4	4.9	10.0	-0.6
CN1C(=O)CC(c2ccco2)Sc2ccccc21 (centres undefined)	-2.2	21771*	1.2	-3.9	-3.0	-0.6
COc1ccc(C2NC(=O)NC(O)(C(F)(F)F)C2C(=O)c2ccccc2)cc1OC (centres undefined)	-8.6	u	2.3	-0.2	-7.9	2.1
CC(C(N)=O)N1C(=O)c2cccc3cccc1c23 (centres undefined)	-14.7	23424*	-0.6	0.6	-4.5	2.5
Cc1cnc(NC(=O)CSc2nnc(Cc3ccccc3)n2C)s1	-11.6	21335*	-1.4	-4.4	-5.2	-1.3
Cc1cc(N=Cc2c(O)n(-c3ccc4c(c3)OCO4)c(=O)c3ccccc23)ccn1	-46.2	3749	-0.5	1.3	18.8	-5.2
CCn1c(CNC(=O)c2ccccc2F)nnc1SCC(=O)NC1CCCCC1C (centres undefined)	1.6	2268	-0.7	0.3	-0.5	-3.0
Cn1c(CN2CCCCC2)nc2cc(NC(=O)c3ccccc3)ccc21	-3.1	22188*	3.7	1.8	1.2	0.1
